Pf growth 48h: P. falciparum growth inhibition at 48 hours (one generation) | AID 504832 | P. falciparum luciferase growth in erythrocytes, 48 h | 5.9% of 310,000 active | Potency, µM (titrated, usually from 28.7 µM), for inactives: at the highest dose activity change, negative = inhibition, usual class: inhibitors; also: potency is read from the fitted curve at half-maximal effect; % is scaled to controls: 0 for no effect and ±100 for the full control effect
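Luminescence readout; reporter = integrated firefly luciferase in P. falciparum. RBC culture at 2% hematocrit, 0.1% parasitemia final, 37 C/5% CO2; decreased signal taken as growth inhibition.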
SARS PLpro yeast: inhibitors of SARS-CoV papain-like protease in yeast; S. cerevisiae expressing SARS-CoV PLpro, growth rescue; Potency, µM (titrated, usually from 32.9 µM), for inactives: top-dose activity, positive = growth rescue, actives largely listed as activators; 0.19% of 330,000 active; AID 485353; calls by dose curve; also: potency is read from the fitted curve at half-maximal effect; 0% is about no effect; nearly all actives have a fitted effect of over 55% in size
Shiga inhibitor: blocks Shiga toxin action in Vero cells; Vero cells, Shiga toxin protein synthesis inhibition reporter; inhibition, % at 38.7 µM; 9.2% of 290,000 active; AID 2315; in the data active = inhibition mostly above about 28%, no sharp cut-off; inactive = mostly below about 43%; also: 0% is about no effect
NS1 function inh: blocks influenza NS1 protein function | Potency, µM (titrated, usually from 46.1 µM), for the others: at the top dose activity, positive = more growth | 0.4% of 270,000 active | AID 2326; calls by dose curve; also: potency is read from the fitted curve at half-maximal effect; actives are rising curves; nearly all actives have a fitted effect of over 50% in size
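In this qHTS, NS1 from influenza A is expressed in budding yeast, where it slows growth. Cells are switched from glucose to 2% galactose medium (pH 6.0, -URA), treated with compound, and growth recovery is read at OD600.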
Pf growth 96h: P. falciparum growth inhibition at 96 hour, primary screen for plastid delayed-death inhibitors; 6.9% of 320,000 active; Potency, µM (doses to about 28.7 µM), for the others: at the highest dose activity change, negative = inhibition, usual class: inhibitors; P. falciparum luciferase reporter growth, 96 h; also: potency is read from the fitted curve at half-maximal effect; % is scaled to controls: 0 for no effect and ±100 for the full control effect
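Two parasite generations (96 h, 37 C, 5% CO2) of compound exposure in infected erythrocytes (0.05% parasitemia, 2% hematocrit). Luciferase-reporter P. falciparum; decreased luminescence indicates inhibited growth, aimed at apicoplast-acting delayed death.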
Cycloheximide cs: affects cycloheximide protein synthesis inhibition readout, counter-screen. max response, %. 12% of 300,000 active. cell reporter, cycloheximide protein synthesis inhibition counterscreen; in the data active = max response mostly above about 13%, no sharp cut-off; inactive = mostly below about 14%; also: read at 38.3 µM for the half of the compounds with a filed dose; 0% is about no effect
Starred values were filed as active, the others as inactive; ? = inconclusive; / = not tested or not shown; [ ] = dose if it differs, or a comment. In the library only some 21% were active in any assay of this set; here they are far more common. Unless noted, calls follow the shape of the dose curve; as a rule, active = well fitted inhibition curve with a large enough effect; inconclusive = small, poorly fitted or top-dose-only effect, or another doubt; inactive = no such curve, though single readings can be large or run the other way.

SMILES	Pf growth 48h	SARS PLpro yeast	Shiga inhibitor	NS1 function inh	Pf growth 96h	Cycloheximide cs
NC(=O)Cn1c(S(=O)(=O)Cc2ccccc2)nc2ccccc21	/	/	/	1.0%	/	/
CN/C=C1\C(=O)C(C)(C)Oc2ccc3ccc(=O)oc3c21	-8.7%	3.8%	-2.2	-7.1%	/	-2.9
CN1CCN(c2c(/C=N/O)c3ccccc3n2C)CC1	0.0%	0.7%	-3.5	0.4%	21.7%	-0.9
O=[N+]([O-])c1ccc(O)c(/C=N/Nc2ccc(Cl)nn2)c1	0.415µM*	-0.1%	21.2	-58.9%	0.37µM*	10.8
CN(c1cccc(NC(=O)CN(c2cccc(Cl)c2)S(=O)(=O)c2ccc(Cl)cc2)c1)S(C)(=O)=O	?	4.8%	-14.5	5.9%	0.9%	-1.3
CCCCC(=O)Nc1nnc(-c2ccc(OC)cc2)s1	80.9%	-18.3%	35.0*	-1.1%	25.7%	22.7
COc1ccc(C(=O)O/N=C(/C)c2cccs2)cc1	/	-30.5%	60.8*	-166.1%	12.9%	34.4*
CN(C)C(=O)Oc1cccc2c(OC(=O)N(C)C)cccc12	5.4%	3.0%	19.8	5.0%	/	-2.6
CC/C(=N\NC(=O)c1ccoc1C)c1ccc(C)o1	156.3%	-6.2%	149.0*	5.9%	24.5%	81.9*
CNC(=O)c1csc(-c2ccc(Cl)cc2)n1	32.2%	-1.8%	46.7*	-3.3%	2.2%	38.4*
CN(CC(=O)Nc1ccc(N2CCOCC2)cc1)Cc1cc(=O)n2ccsc2n1	?	-2.1%	-6.4	/	22.4%	13.8
O=[N+]([O-])c1cccc(OCC(O)CN2CCN(S(=O)(=O)c3cc(Cl)ccc3Cl)CC2)c1 (stereo not given)	?	-26.4%	28.1	-13.7%	10.4µM*	-3.0
Cc1cc(C)c2c(=O)cc(C(=O)NCc3ccccc3)oc2c1	-16.0%[0.00184 µM]	3.9%	-2.7	-0.9%	-50.2%	2.2
COc1cccc(NC(=O)CN(C)C(=O)COc2ccccc2Cc2ccccc2)c1	?	-7.6%	/	/	5.22µM*	/
COC(=O)c1cc(OC)c(OC)cc1N1C(=O)CC(C)(C)CC1=O	3.7%	-0.6%	-3.6	-1.1%	37.9%	-1.0
O=C(Nc1cccc(C(F)(F)F)c1)c1cc(-c2ccc(F)cc2)on1	15.3%	8.4%	70.4	-0.5%	/	9.3
N/C(=N\OC(=O)c1ccc(Cl)cc1[N+](=O)[O-])c1cccnc1	-12.8%	-3.1%	55.6*	-6.1%	?	44.5*
CC1CCCCC1NC(=O)CCS(=O)(=O)c1ccc2c(c1)NC(=O)CS2 (stereo not given)	-12.4%	3.1%	-4.0	-0.8%	40.4%	-8.9
CN(C1CCCC1)C1CCN(C(=S)Nc2cc(F)cc(F)c2)CC1	?	-4.2%	-4.2	/	?	3.6
c1ccc(-c2[nH]ncc2CN2CCN(Cc3ccc4c(c3)OCO4)CC2)cc1	28.0%	-1.1%	-3.2	-0.2%	-32.3%	-0.4
O=C(CCN1CCCCCC1)c1ccccc1	24.4%	5.4%	9.4	9.5%	?	-2.7
CCOCCc1nnc(NC(=O)COC)s1	5.5%	-0.7%	-1.8	4.3%	/	5.6
CCOC(=S)SCc1cn2ccc(C)cc2n1	-17.5%	10.5%	11.9	10.5%	?	33.7*
CCOC(=O)c1ccccc1NC(=O)C1CCN(c2ncnc3sc(C)c(C)c23)CC1	10.4µM*	/	/	/	-14.1%	/
CC(=O)C1=C(O)C(=O)N(c2ccc(Br)cc2)C1c1ccc(Br)cc1 (stereo not given)	25.0%	7.5%	10.1	2.3%	?	1.5
CC(C)Oc1ccc(CNC(=O)Cn2c(=O)c3cccn3c3cccnc32)cc1	17.0%	-3.6%	-1.6	-0.5%	14.7µM*	-2.0
O=C(CCS(=O)(=O)c1nc(-c2cccs2)cc(C(F)(F)F)n1)Nc1cc(Br)ccc1O	/	/	-15.4	/	/	-16.0
Cc1cccc(N2C(=O)C3C4C=CC(C5CC45)C3C2=O)n1 (stereo not given)	4.3%	0.4%	-7.2	1.1%	-9.2%	-1.7
